Source: PubChem BioAssay AID1347426 (Functional Genomics Laboratory (NCATS/FGL), 2020)
The campaign covered roughly 31,000 sequences. About 1,400 (4.5%) were called active. The sample as a whole holds a higher share of actives than the screen did. A number with no mark means an inactive call.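 Rule for the calls: active = median seed-adjusted z-score above 1 or below -1; inactive = the rest.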

test: Novel Modifiers of Survival Motor Neuron (SMN) Protein: Gene Identification via Genome-wide siRNA Screen; details: HEK293T SMN2-luciferase reporter, siRNA knockdown, 72 h; actives lie on both sides;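 note: luminescence tracks full-length SMN protein made from the SMN2 reporter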
Method in brief: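 HEK293T cells stably expressing an SMN2 splicing/cDNA-luciferase reporter were reverse-transfected with a druggable-genome siRNA library and read by luminescence at 72 hours; hits defined by MAD score above 1.0 or below -1.0.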

Sequence	median seed-adjusted z-score
GGGUUGAAGGUGAUCAUCATT against IMMP2L	0.919
CGCGGUGCAUAUGAAGAUATT against PIGM	1.36 (active)
CCAAACCACUACAACCCUUTT against RPP21	-1.09 (active)
GAAUUAAAGAUUUGGUUGATT against EFCAB1	-0.719
GGAUGGAAGAUAGCUUGAATT against CPEB4	-0.53
GAACAUUGGUUCUUAGAGATT against MKRN2	0
GAAAGUGCUCGGUGCCUUUTT against HBB	-0.151
GGAGACUAGUAAGCACUAUTT against JARID1B	0
GCACUUAAGGAAUGACAGATT against CDY2A	0.75
AGACCUAGCUUUAGCACAATT against ZFAND2B	0
GGCAUGAAGUGAAGGAUGATT against ZNF134	-0.0978
CAAUCGAACGUAAACAACATT against ADD3	0.0741
GGUCAACGAUGACAACCGATT against ITGB4	-0.226
CGAAGACACGUAGCCCUAATT against PUS3	0.584
GGUUAUGAACUUUGGAUAATT against GPR103	0
GCCUACUUCAUUCAUCAUATT against KSR1	0.0873
GGCCUUUGGUGAAAACCGUTT against CLDN11	0.268
GAAACAGUGCUGAAGCCUUTT against RYBP	0.831
GGAGGUCACUUGUGAAUCATT against GLS2	-0.793
GGAGCAAAACAGAUCUUGATT against PINX1	0.11
AGGUUUGGCUCAACUCUGATT against P2RX2	0.0454
CCUCAACUCUAAAUACUCATT against ZNF716	0
AUAUAUUGCUUGGAGAUGATT against STK16	0.113
GAAUAGACCUGAAGACAAATT against CFLAR	-0.413
GGGUUGGUGUGAUUGGAGUTT against LOC647743	-0.203
GGGUUAGUGGAGACCUUUATT against ATPAF1	0.393
GGAUCAAUGUGACGGAGAATT against EMILIN2	0.726

Sequence	median seed-adjusted z-score
GCUACUCCCUGAUUCAGAATT against SLC2A7	-0.0337
CCAUCGUCAUGGUUACCAATT against PTPRA	-0.438
CAUCGGCUAUGACAACAUUTT against PSTPIP2	0.0136
GCCUGAUAACGUAAUAACATT against ARSA	0.0938
CCAUCAGUACAUAUCCGAATT against ABCA8	-0.666
CGAAGCUAGUGGAACAGUATT against SF3A1	-1.09 (active)
GGAUCAAUGAGUUCUCCAUTT against FMOD	-1.32 (active)
CAUCUUUCCUAAAGAGUUUTT against POLR2D	-3.79 (active)
GCAUGGUCUUUCUACUUGUTT against TUBB2A	1.03 (active)
GGACGUGACUUACAUAGUUTT against PRLR	0.394
GACAAAUGUUUGGUCAAUUTT against A2BP1	1.17 (active)
CCGUCACUGAAGUCAAUAATT against CACNA1F	0.22
GCUACAGUCUCUACCCUGATT against BARX1	1.63 (active)
AAUUUUCCUGUGAUAGAAATT against PATE1	1.21 (active)
GCAGCCCUGAUGUCCAGUATT against EFS	-0.299
GGCUUUUAAGACUAAGGAATT against TRIM69	0.214
CCACCUGUACAGCACGGUATT against TGFB1I1	0.887
GUUGUGGUCUGAUCAGUUATT against TUBA1A	0.284
GGUUCCGAAUCUAUUCCAATT against PLTP	1.09 (active)
CGUCCAUACUUACCUAAUUTT against UGT2A1	0.213
GCUGUGCGUUCUUCACAAATT against RAB17	0.473
GCUGGUGACUGAGUUUUCATT against NOB1	-0.0844
GGCUAACUAUUUUGUCAGATT against ABHD7	-0.301
GCCCUAAAGGAGAAAGUCATT against MAT2A	-1.9 (active)
UGAGGACACUUCUUGGAGATT against FOXE3	-0.451
CUAUAGGUUUUAUAGCAUUTT against LIPA	0.535
GAAUUUUGAUGUCAUACGATT against DTNB	-0.142
